Chronic BCR inh = qHTS Assay to Find Inhibitors of Chronic Active B-Cell Receptor Signaling; ABC-DLBCL IkBa-CBG/CBR reporter, luminescence ratio, 4 h; Potency, µM (series often up to 46.1 µM), most hits filed as inhibitors; 0.05% of 340,000 active; active = well fitted inhibition curve with a large enough effect in the signal ratio, with a control signal flat, not every such curve was filed as active; inconclusive = small, poorly fitted or top-dose-only effect, or effect the other way, or a change in a side signal; the % refers to the signal ratio
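Doxycycline induced both beetle luciferases in TMD8 lymphoma cells; IKK-driven degradation limits the IkappaBalpha-fused green signal, while red luminescence normalises for cell number and nonspecific effects. Compounds tested up to 46 uM, 4 hrs.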
MCF10A rereplic = A quantitative high throughput screen for small molecules that induce DNA re-replication in MCF 10a normal breast cells. MCF 10A DNA re-replication, Hoechst nuclear intensity, 48 h. Potency, µM (top dose mostly 46.1 µM), actives largely listed as activators. 2.9% of 350,000 active; also: nearly all actives have a fitted effect of over 50% in size
RORgamma inh = qHTS for inhibitors of ROR gamma transcriptional activity; Drosophila S2 Gal4-RORgamma UAS-luciferase reporter, 20 h; Nuclear receptor ROR-gamma (Mus musculus), P51450; 5.4% of 310,000 active; Potency, µM (highest dose often 53.6 µM), actives largely listed as inhibitors; also: nearly all actives have a fitted effect of over 60% in size
Target sequence (P51450 whole entry, looked up, the tested form may be a part): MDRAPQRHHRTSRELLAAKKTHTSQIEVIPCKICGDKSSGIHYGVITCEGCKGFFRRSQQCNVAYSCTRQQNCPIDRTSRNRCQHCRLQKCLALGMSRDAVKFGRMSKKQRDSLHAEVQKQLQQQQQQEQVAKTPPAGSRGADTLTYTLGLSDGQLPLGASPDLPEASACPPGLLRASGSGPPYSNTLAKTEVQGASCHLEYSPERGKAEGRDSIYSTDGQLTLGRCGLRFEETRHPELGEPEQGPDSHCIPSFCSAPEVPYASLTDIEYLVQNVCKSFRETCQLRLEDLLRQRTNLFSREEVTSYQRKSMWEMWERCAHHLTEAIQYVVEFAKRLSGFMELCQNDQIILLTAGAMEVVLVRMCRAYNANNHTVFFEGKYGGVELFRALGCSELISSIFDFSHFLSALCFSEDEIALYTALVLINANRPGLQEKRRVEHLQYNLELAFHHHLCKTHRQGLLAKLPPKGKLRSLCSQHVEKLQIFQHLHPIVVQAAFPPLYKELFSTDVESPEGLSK
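A Gal4/UAS one-hybrid system in insect cells: metallothionein-promoter Gal4–ROR gamma fusion plus Photinus luciferase reporter. Copper sulfate 700 uM final, 20 hr ambient incubation, luminescent detection after 10 min with reagent.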
Giardia killer = Small Molecules that selectively kill Giardia lamblia: qHTS. AID 540267, 2011. activity change, % at 7.66 µM, hits read low. Giardia lamblia trophozoite viability. 0.15% of 340,000 active; in the data active = activity change below about -80%; inconclusive = between about -30% and that limit;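 also: parasites exposed to compound for two days anaerobically before the ATP read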
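Trophozoites 100 cells/well + cpd; 48 hrs, 37 deg C, anaerobic. ATPLite 1-Step added, 15-30 min RT, luminescence read (ATP-based viability).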
SW480 rerep = A quantitative high throughput screen for small molecules that induce DNA re-replication in SW480 colon adenocarcinoma cells. SW480 DNA re-replication, Hoechst DNA content imaging, 48 h. Potency, µM (highest dose often 46.1 µM), usual class: activators. 1.8% of 340,000 active. AID 624297, 2012; also: nearly all actives have a fitted effect of over 55% in size
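First, 250 cells per well were seeded. Next, compound or vehicle (23 nL) was pinned in, plates sat 48 hr at 37 C. Finally Hoechst was added for 40 min before fluorescence scanning.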
VP16 counter = VP16 counterscreen qHTS for inhibitors of ROR gamma transcriptional activity; Drosophila S2 Gal4-VP16 UAS-luciferase, luminescence, 20 h; Potency, µM (series often up to 53.6 µM), most hits filed as inhibitors; 3.5% of 310,000 active;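 also: Gal4-VP16 expression switched on by copper sulfate through the metallothionein promoter; nearly all actives have a fitted effect of over 50% in size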
Large screens that a line does not name were inactive. An excerpt weighted towards active compounds, which were near 8.3% of everything screened. Unless noted, calls follow the shape of the dose curve; as a rule, active = well fitted curve in the direction sought with a large enough effect; inconclusive = small, poorly fitted or top-dose-only effect, or another doubt; inactive = no such curve, though single readings can be large; an effect the other way counts as inactive or inconclusive.

CC(C)CC(=O)NC(=S)Nc1ccccc1N1CCCC1	RORgamma inh 4µM, VP16 counter 11µM
CC(C)Oc1ccc(C2CC(=O)N(c3cccc(Br)c3)C2=O)cc1 (stereo not drawn)	RORgamma inh inconclusive
CCN(CC)S(=O)(=O)c1ccc(Oc2ccccc2OC)cc1	MCF10A rereplic inconclusive
CCOc1ccc(-c2cnc3n2CCC3)cc1	RORgamma inh 16µM, SW480 rerep 9.2µM
CCN(C(=O)c1cc(S(=O)(=O)N2CCCCC2)c[nH]1)c1ccc(OC)cc1	none
O=C(CCS(=O)(=O)Cc1ccccc1)N1CCN(Cc2ccccc2)CC1	MCF10A rereplic 10.3µM
Cc1nn(-c2ccccc2)c(N)c1N=Nc1ccccc1	Chronic BCR inh inconclusive, MCF10A rereplic inconclusive, SW480 rerep inconclusive
CCCN(CC(=O)Nc1ccc(Cl)cc1Cl)C(=O)/C=C/c1ccco1	Chronic BCR inh inconclusive, MCF10A rereplic 9.2µM, RORgamma inh inconclusive
S=C(NCCCc1ccccc1)Nc1ccccc1Cl	Chronic BCR inh inconclusive, MCF10A rereplic inconclusive, RORgamma inh inconclusive
CCC1=NN(C(=O)c2cccnc2)C(O)(C(F)(F)F)C1 (stereo not drawn)	RORgamma inh 11µM, VP16 counter inconclusive
COc1cccc(N2CN(C3CCCCC3)CNC2=S)c1	MCF10A rereplic inconclusive, RORgamma inh inconclusive, SW480 rerep inconclusive
Cc1ccc(C(=O)NC(=S)N2CCN(c3ccc([N+](=O)[O-])cc3)CC2)cc1	Chronic BCR inh inconclusive, RORgamma inh 0.71µM, VP16 counter 1µM
Cc1cc(NCCCN2CCOCC2)n2ncc(-c3ccccc3)c2n1	none
COc1ccc(C(=O)NC(=S)NCc2cccnc2)cc1Cl	RORgamma inh 11µM, VP16 counter inconclusive
Cn1c(=O)c(-c2ccc(F)cc2)nc2cnc(N3CCOCC3)nc21	none (no result: Chronic BCR inh, MCF10A rereplic, Giardia killer, SW480 rerep)
O=C(NCCc1ccccc1)C(=O)N/N=C/c1ccccc1C(F)(F)F	none
CCN(C(=O)COC(=O)Cc1coc2cc(C)ccc12)c1c(N)n(Cc2ccccc2)c(=O)[nH]c1=O	none (no result: RORgamma inh, VP16 counter)
Cc1sc2ncnc(NCC(O)c3ccc([N+](=O)[O-])cc3)c2c1C (stereo not drawn)	RORgamma inh inconclusive, VP16 counter 5µM
Cc1ccc2[nH]c(CCN(C)C)c(CN3CCOCC3)c2c1	SW480 rerep inconclusive (no result: RORgamma inh, VP16 counter)
Cc1ccn2c(NC(C)(C)C)c(-c3cccs3)nc2c1	MCF10A rereplic inconclusive, RORgamma inh 11.2µM
CS(=O)(=O)c1ccc(C(=O)NNC(=O)c2ccccc2-n2cccc2)cc1	none (no result: RORgamma inh, VP16 counter)
CC1=C(C(=O)OC2CCCCC2)C(c2cccs2)n2c(nc3ccccc32)N1 (stereo not drawn)	Chronic BCR inh inconclusive, RORgamma inh 4.47µM, VP16 counter inconclusive
O=C(Cc1cccs1)NCc1ccco1	Chronic BCR inh inconclusive
CCc1ccc(NC(=O)c2nc(S(=O)(=O)Cc3ccccc3)ncc2Cl)cc1	Chronic BCR inh inconclusive, RORgamma inh 0.282µM, VP16 counter 3.16µM (no result: MCF10A rereplic, Giardia killer, SW480 rerep)
NC1=NCC(O)=C1c1nc2ccccc2[nH]1	Chronic BCR inh inconclusive, RORgamma inh 11µM
CS(=O)(=O)N1CCN(c2ccc([N+](=O)[O-])c3cccnc23)CC1	Chronic BCR inh inconclusive, Giardia killer -82
Fc1ccccc1-c1n[nH]c(=S)n1CC1CCCO1 (stereo not drawn)	RORgamma inh 11µM
CC(C(=O)Nc1ccccc1)N1CCN(C(=O)c2ccco2)CC1 (stereo not drawn)	none (no result: RORgamma inh, VP16 counter)
O=C(CNC(=S)N(Cc1ccccc1)Cc1ccccc1F)NCc1ccccc1	Chronic BCR inh inconclusive, MCF10A rereplic inconclusive
Cc1ccc(N/N=C(/Sc2nnnn2-c2ccccc2)C(=O)c2ccccc2)cc1	MCF10A rereplic inconclusive, RORgamma inh 10µM, VP16 counter inconclusive
Cc1sc2ncnc(N/N=C/c3ccccc3O)c2c1C	Chronic BCR inh inconclusive, MCF10A rereplic inconclusive, RORgamma inh 7.94µM, SW480 rerep inconclusive, VP16 counter 15.8µM
CC1=NN(c2nc(-c3ccc(C)cc3)cs2)C(=O)C1N=Nc1ccc2ccccc2c1 (stereo not drawn)	none
COc1ccc2c(c1OC)C(=O)OC2Nc1nc(-c2ccc([N+](=O)[O-])cc2)cs1 (stereo not drawn)	VP16 counter inconclusive
CN(C)c1ccc(C(=S)N2CCN(Cc3ccccc3)CC2)cc1	RORgamma inh 13µM
CCn1c(NCc2cc(OC)ccc2OC)nc2ccccc21	none
CC(Nc1cccc(F)c1)C(=O)Nc1ccc(S(N)(=O)=O)cc1 (stereo not drawn)	none
Cc1ccc(C)c(C(C)NC(=S)NC2CCCCC2)c1 (stereo not drawn)	RORgamma inh 2.5µM, VP16 counter 5.6µM
COC(=O)/C=C/COc1ccccc1[N+](=O)[O-]	Chronic BCR inh inconclusive, MCF10A rereplic inconclusive, SW480 rerep inconclusive
Cc1nn(Cc2ccccc2)c(C)c1NC(=O)c1cc2nc(-c3ccco3)cc(C(F)(F)F)n2n1	none
CN(C)CCNC(=O)c1ccc2c(=O)n(Cc3ccc(Cl)cc3)c(=S)[nH]c2c1	MCF10A rereplic inconclusive, RORgamma inh inconclusive, SW480 rerep 23µM, VP16 counter inconclusive
COc1ccc(NC(C)C(=O)N/N=C/c2cc(Br)ccc2OC)cc1 (stereo not drawn)	Chronic BCR inh inconclusive
COc1ccc(CNc2nc3ccccc3n2CCN2CCCCC2)c(OC)c1	Chronic BCR inh inconclusive, RORgamma inh 13µM
COc1ccc(NC(=O)Nc2nccs2)cc1	MCF10A rereplic inconclusive, SW480 rerep 11.6µM
CCCC/C(O)=C/c1nc2ccccc2[nH]c1=O	Chronic BCR inh 15µM, RORgamma inh inconclusive
O=C(O)c1cccc(N2C(=S)N=C(Nc3ccccc3)C23CCCCC3)c1	Chronic BCR inh inconclusive
CCOC(=O)c1c(NC(=O)c2ccc(Cl)s2)sc(C)c1C	MCF10A rereplic inconclusive, SW480 rerep inconclusive
Brc1ccc(COc2cccc3cccnc23)cc1	none (no result: Chronic BCR inh, RORgamma inh, VP16 counter)
COc1ccc(-n2c(CCc3ccccc3)n[nH]c2=S)cc1	RORgamma inh 5µM
COc1ccc(-c2nc(NC(=O)c3ccccc3)sc2-c2ccc([N+](=O)[O-])cc2)cc1	MCF10A rereplic 13µM
CCOc1ccc(-c2[nH]ncc2-c2ccc(OC)c(OC)c2)c(O)c1	MCF10A rereplic inconclusive, RORgamma inh inconclusive, SW480 rerep 2.59µM, VP16 counter inconclusive
CCOC(=O)c1ccc(NC(=O)CCS(=O)(=O)Cc2ccccc2)cc1	Chronic BCR inh inconclusive, MCF10A rereplic inconclusive
CCCCN(CC)CCCNC(=O)c1cc2cc3ccc(C)cc3nc2o1	none
Cc1cc(C)n(-c2nc(N(C)C)nc(N3CCOCC3)n2)n1	RORgamma inh 3.2µM, SW480 rerep inconclusive, VP16 counter inconclusive

Screening data deposited in PubChem by National Center for Advancing Translational Sciences (NCATS).
